JMJD2A Tudor inh: blocks the human JMJD2A Tudor domain; O75164; AlphaScreen JMJD2A-Tudor / H3K4me3 peptide binding; Potency, µM (doses to about 114 µM), without a hit: at the top dose activity change, negative = inhibition, most hits filed as inhibitors; 4.4% of 390,000 active; note: % is set by controls: 0 for no effect and ±100 for the full control effect; nearly all actives have a fitted effect of over 50% in size
BAZ2B block: inhibitors of human BAZ2B bromodomain. Q9UIF8. AlphaScreen BAZ2B-H3K14Ac peptide displacement. Potency, µM (doses to about 114 µM), for inactives: at the highest dose activity change, negative = inhibition, usual class: inhibitors. 4.4% of 360,000 active; note: % is set by controls: 0 for no effect and ±100 for the full control effect; nearly all actives have a fitted effect of over 60% in size
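AlphaScreen displacement: compounds (up to 110uM) incubated 30 min at room temperature with a preformed 50 nM BAZ2B/50 nM biotinylated H3K14Ac peptide complex in PBS pH 7.4 with Tween-20. Donor and acceptor beads at 10 ug/mL final added, 20 min light-protected before reading.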
HP1b chromo inh: inhibitors of HP1-beta chromodomain binding to methylated histone tails. AID 540317. P83916. 0.56% of 390,000 active. Potency, µM (top dose mostly 114 µM), without a hit: at the top dose activity change, negative = inhibition, most hits filed as inhibitors. AlphaScreen HP1-beta / biotin-H3K9me3 peptide binding; note: nearly all actives have a fitted effect of over 70% in size
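HP1-beta protein (50 nM final) preincubated 30 min at room temperature with biotinylated H3(1-18)K9me3 peptide (50 nM) in PBS pH 7.4, 0.01% Tween-20, then compound added for 30 min. AlphaScreen streptavidin donor/nickel chelate acceptor beads (10 ug/mL final), 30 min dark, luminescence read.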
ALOX12 inh: ALOX12 (human) lipoxygenase inhibition; 1.1% of 580,000 active; purified 12hLO, xylenol orange hydroperoxide absorbance; P18054; Potency, µM (top dose mostly 108 µM), for inactives: at the highest dose activity change, negative = inhibition, actives largely listed as inhibitors; AID 1671190; note: % is set by controls: 0 for no effect and ±100 for the full control effect
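Purified human 12hLO (150 nM final) in 25 mM Hepes, 0.01% Triton X-100, pH 7.0 was preincubated 15 min at room temperature with compound. Then 40 uM arachidonic acid was added, 30 min. Hydroperoxide was read by Fe-XO absorbance ratio 573/405 nm.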
Sfp inh: blocks B. subtilis Sfp PPTase activity; Q9F4F7; Biochemical Sfp PPTase activity, qHTS; Potency, µM, for the others: largest response in the series, negative = inhibition, most hits filed as inhibitors; 3.5% of 310,000 active; AID 1490;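 note: the enzyme is Sfp with the accession as filed and its product quenches rhodamine fluorescence; 0% = enzyme reaction without inhibitor and -100% = no enzyme wells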
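Reaction rates are the 30-min fluorescence difference (ex 525, em 598 nm) in wells containing 15 nM Sfp, 5 uM rhodamine-CoA and 12.5 uM BHQ-2-YbbR at pH 7.6 with 10 mM MgCl2.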
G9a block: G9a (human) methyltransferase inhibition | Q96KQ7 | G9a H3K9 monomethylation, AlphaScreen, 2 h | AID 504332 | 8.8% of 350,000 active | Potency, µM (doses to about 102 µM), inactives show at the highest dose activity, negative = inhibition, hits mostly inhibitors; note: % is set by controls: 0 for no effect and ±100 for the full control effect; nearly all actives have a fitted effect of over 75% in size
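AlphaScreen detection with an anti-monomethyl H3K9 antibody quantified product after a 2 h room-temperature reaction containing 500 nM biotinylated H3K9 peptide, 20 µM SAM and 20 nM enzyme, which had been preincubated 15 min with compound.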
Numbers without * were called inactive; u = inconclusive; x = no result shown; [ ] = another dose, or the depositor's remark. In the library only some 8.7% were active in any assay of this set; here they are far more common. Calls come from the whole dose curve; as a rule, active = well fitted curve in the direction sought with a large enough effect; inconclusive = small, poorly fitted or top-dose-only effect, or another doubt; inactive = no such curve, though single readings can be large; an effect the other way counts as inactive or inconclusive. Potency is the fitted concentration of half-maximal effect.

SMILES	JMJD2A Tudor inh	BAZ2B block	HP1b chromo inh	ALOX12 inh	Sfp inh	G9a block
CN1c2ncccc2CN(Cc2ccccc2O)CC[C@H]1CO	x	x	x	13.5%[176 µM]	x	x
CC(=O)Nc1ccc(C(=O)CSc2nnc(-c3ccc(O)cc3)n2CC2CCCO2)cc1 (stereo unspecified)	79.4µM*	-28.3%	-14.5%	u	u	20µM*
COc1ccc(CCNCC(O)COc2cccc(C(C)=O)c2)cc1OC (stereo unspecified)	25.1µM*	70.8µM*	u	-6.4%	-31.1%	4.2%
Cc1cccc(NC(NC(=O)c2cccc(C)c2)C(Cl)(Cl)Cl)c1 (stereo unspecified)	x	x	x	4.4%	x	x
O=C(NC(=S)N1CCN(Cc2ccccc2)CC1)c1ccco1	-22.7%	-28.0%	6.0%	-19.4%	-7.5%	50.1µM*
O=S(=O)(Nc1ccccc1Cl)c1ccc2[nH]c(=S)oc2c1	-17.9%	u	14.0%	u	2.3%	7.08µM*
COc1ccc(-c2cc(-c3ccco3)[nH]c(=O)c2C#N)cc1	u	56.2µM*	17.4%	39.8µM*	50.1µM*	x
CC(C)c1noc(C2CCCN(C(=O)CCCc3ccccc3)CCC(=O)NCC2)n1 (stereo unspecified)	x	x	x	50.5%	x	x
Brc1ccc(CNc2nc3ccccc3n2CCN2CCCCC2)cc1	-23.8%	u	27.2%	-11.0%	6.4%	44.7µM*
N#Cc1cccc(NC(=O)COC(=O)CCc2nc3ccccc3c(=O)[nH]2)c1	-0.7%	-29.5%	44.5%	-12.5%	14.2%	12.6µM*
CC(C(=O)NC1C=CS(=O)(=O)C1)N1C(=O)/C(=C/c2cccc(Cl)c2)SC1=S (stereo unspecified)	u	u	-22.0%	u	-7.5%	25.1µM*
CCn1c(C)cc(O)c(C(=O)Nc2cccc(Cl)c2)c1=O	-3.6%	3.7%	40.8%	16.0%	19.7%	22.0%
N#Cc1ccc(/C=C/C(=O)c2ccc3c(c2)CCO3)cc1	x	x	x	-17.7%	x	x
CCC1CCCCN1C(=S)NC(=O)c1cccs1 (stereo unspecified)	-25.7%	-25.2%	12.2%	-16.7%	4.1%	u
CCOC(=O)c1c(C)oc2c1c(C(c1ccncc1)N1CCOCC1)c(O)c1ccccc12 (stereo unspecified)	u	14.1µM*	70.8µM*	u	u	u
Cc1oc(-c2ccccc2)nc1Cn1cnc(C#N)n1	x	x	x	6.4%	x	x
O=C(NCCCN1CCOCC1)c1cc(-c2ccco2)nc2ccccc12	50.1µM*	x	-6.2%	1.6%	x	x
CCCCCCCCCc1conc1C(=O)/C=C/c1oc2c(c1C)CCC(C)C2 (stereo unspecified)	x	x	x	39.8µM*	x	x
COc1cc(O)c(/C=N/NC(=O)c2ccncc2)c(OC)c1[N+](=O)[O-]	50.1µM*	7.94µM*	48.7%	143.6%	13.3%	-28.4%
COc1ccc(C(=O)N2CCCC(Nc3ccc(C)c(C)c3)C2)c(OC)n1 (stereo unspecified)	-35.0%	u	-10.7%	-6.3%	11.3%	44.7µM*
CC(Sc1n[nH]c(=O)[nH]c1=O)C(=O)OCc1ccccc1 (stereo unspecified)	-10.8%	9.9%	26.7%	13.2%	79.4µM*	u
CCOc1cc(/C=C2/C(=O)ON=C2C)ccc1OCc1ccc(F)cc1	5.0%	-24.2%	10.0%	u	50.1µM*	u
S=c1nc(-c2ccccc2)oc2c1CCCC2	4.1%	1.1%	32.6%	10.2%[57.4 µM]	-5.9%	19.9%
COc1cccc(/C=C2\SC(=S)N(CCC(=O)NC3C=CS(=O)(=O)C3)C2=O)c1 (stereo unspecified)	-17.6%	u	52.6%	-1.6%	-9.9%	2.9%[12.7 µM]
CCc1ccc(OCC(=O)N/N=C\c2ccco2)c([N+](=O)[O-])c1	u	44.7µM*	u	-9.2%	-6.6%	-11.5%[59 µM]
SMILES	JMJD2A Tudor inh	BAZ2B block	HP1b chromo inh	ALOX12 inh	Sfp inh	G9a block
CCC(=O)Nc1nnc(SCC(=O)c2ccc3c(c2)Cc2ccccc2-3)s1	-14.5%	4.2%	17.3%	-23.2%	56.2µM*	u
CC(=O)c1ccc(NC(=O)CCc2nc3sc4c(c3c(=O)[nH]2)CCCC4)cc1	-26.2%	56.2µM*	24.6%	u	x	u
COC(=O)C(NC(=O)c1ccccc1)(Nc1nc(C2CC2)cs1)C(F)(F)F (stereo unspecified)	x	x	x	-2.4%	x	x
COc1ccccc1NC(=O)Nc1c(NC2CCCC2)c2ccccc2oc1=O	x	x	x	4.6%	x	x
COc1ccc(-c2ccc(=O)n(CC(=O)N3CCC(Cc4ccccc4)CC3)n2)cc1	x	x	x	-13.1%	x	x
Cc1nc(N)c(C(N)=O)[nH]1	x	x	x	12.5%	x	x
O=C(Cc1cccs1)N/N=C/C=C\c1ccco1	-25.3%	-3.1%	-8.5%	u	7.94µM*	u
CC(C)C(=O)Nc1sc2c(c1C(N)=O)CCN(Cc1ccccc1)C2	-16.9%	4.4%	18.3%	36.9%	0.0%	70.8µM*
Cc1cc(=O)oc2cc(OC(=O)[C@H](C)NC(=O)OC(C)(C)C)c(Cl)cc12	x	x	x	-1.1%	x	x
O=C(Nc1ccc(N2CCOCC2)cc1)c1ccc2ncsc2c1	-19.9%	x	9.5%	-9.6%	x	x
Cc1cc2nc3c(=O)n(CCc4ccccc4)c(=O)[nH]c3nc2cc1N	-18.6%	-11.7%	14.2%	u	7.94µM*	-3.9%
CCOC(=O)C1CCN(C(=O)CCc2nc3sc4c(c3c(=O)[nH]2)CCCC4)CC1	u	u	14.5%	u	x	50.1µM*
COc1cccc(CNCc2ccccn2)c1OC	56.2µM*	u	22.6%	23.4%	-11.2%	5.7%
O=C(Nc1nncs1)c1cccnc1Cl	-17.7%	-5.1%	4.7%	u	7.8%	1.41µM*
CCn1c(-n2nc(C)cc2C)nc2c1c(=O)n(Cc1ccccc1Cl)c(=O)n2C	x	x	x	18.1%	x	x
COc1cccc(CN2CCN(Cc3cc(OC)c(OC)cc3[N+](=O)[O-])CC2)c1	0.794µM*	u	-52.4%	x	56.2µM*	7.94µM*
C=CCn1c(/N=C/c2ccc(N(C)C)cc2)nc2ccccc21	u	u	-10.1%	17.5%	12.6%	44.7µM*
Cc1cccc(Cn2c(SCCN3CCOCC3)nc3c2c(=O)n(C)c(=O)n3C)c1	-20.4%	4.9%	2.6%	2.1%	12.3%	44.7µM*
CC(=O)N1CCC2(CC1)CN(C(=O)Cc1csc(N)n1)Cc1ccccc1O2	x	x	x	6.0%[6.33 µM]	x	x
Cc1ccc(/C=N/NC(=O)C(=O)N/N=C/c2ccc(C)o2)o1	-24.0%	-9.9%	32.9%	-6.9%	-4.6%	-10.2%
CC(=O)c1cc2c(cc1NC(=O)CCn1cnnn1)OCO2	-1.4%	4.3%	41.9%	-3.9%	31.7%	39.8µM*
CCc1ccccc1NC(=O)c1cc(S(=O)(=O)N(C)C)ccc1N1CCCC1	-6.6%	-5.0%	18.2%	u	19.3%	10.4%
Cc1cccc(C(=O)N2CCC(c3noc(COc4cccnc4)n3)CC2)c1	x	x	x	13.9%	x	x

Screening data as filed in PubChem BioAssay.
